A selection: hits, their analogues and other compounds. The true share with any hit is near 3.5%.
TEAD-YAP inh = TEAD-YAP interaction inhibition; HEK-TIYL cells, TEAD-Gal4/YAP UAS-luciferase luminescence; inhibition, % at 9.12 µM; 640,000 compounds, 1.4% hits; in the data active means inhibition above about 32%;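 further: 0% = median of test compound wells and 100% = reference inhibitor wells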
GPR151 ag = activates the human receptor GPR151 | PathHunter beta-arrestin GPR151 cells, luminescence | Q8TDV0 | activation, % at 11.2 µM | AID 1508602 | 650,000 compounds, 1% hits; in the data active means activation above about 4.9%;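 further: 0% = median of compound wells and 100% = cells with positive control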
Target sequence (Q8TDV0 whole entry, looked up): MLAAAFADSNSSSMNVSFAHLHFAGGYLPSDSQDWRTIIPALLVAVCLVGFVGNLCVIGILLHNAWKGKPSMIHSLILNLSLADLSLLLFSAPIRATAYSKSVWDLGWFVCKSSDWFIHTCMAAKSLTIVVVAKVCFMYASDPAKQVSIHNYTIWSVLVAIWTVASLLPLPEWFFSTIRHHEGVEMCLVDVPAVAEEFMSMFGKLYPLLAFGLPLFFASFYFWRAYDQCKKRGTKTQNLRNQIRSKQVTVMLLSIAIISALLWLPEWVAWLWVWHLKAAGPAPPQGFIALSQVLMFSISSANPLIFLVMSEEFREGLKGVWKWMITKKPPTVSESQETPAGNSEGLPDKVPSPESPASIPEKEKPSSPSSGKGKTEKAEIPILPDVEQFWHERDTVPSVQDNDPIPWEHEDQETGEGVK
FBW7 activator = activators of human E3 ligase FBW7; Q969H0; AlphaScreen FBW7–phospho-cyclin E peptide binding, activator screen; normalized activity (activation), % at 26.1 µM; 650,000 compounds, 0.13% hits; in the data active means normalized activity above about 1.9%;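 further: purified mutant Fbw7 with reduced substrate affinity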
MITF inh = blocks human microphthalmia-associated transcription factor. AlphaScreen MITF homodimerization, bead proximity signal. inhibition, % at 2.6 µM. 650,000 compounds, 0.91% hits. AID 1259374; in the data active means inhibition above about 50%;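 further: 0% = vehicle wells with protein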
An asterisk follows results filed as active.

SMILES | TEAD-YAP inh | GPR151 ag | FBW7 activator | MITF inh
CN1[C@@H](C(=O)NCc2ccccc2)C[C@@H](c2ccco2)NS1(=O)=O | 10 | 0 | 0 | 13
COc1cc(-c2nc(Nc3ccc(C)c(Cl)c3)c3ccccc3n2)cc(OC)c1OC | 52* | 0 | 0 | 1
c1ccc(CCNc2nccn3c(-c4ccoc4)cnc23)nc1 | 31 | -3 | 0 | -23
c1ccc(CN2CCN(c3ncccn3)CC2)nc1 | -2 | -3 | 1 | 14
COc1ccc2sc(Nc3nnc(-c4cccs4)o3)nc2c1 | -4 | 2 | -1 | 1
Cc1cc(S(=O)(=O)O)c(C(C)C)cc1N | 8 | -1 | 4.1* | 22
COc1cc(Nc2nc3ccccc3n3c(C)nnc23)cc(OC)c1OC | 4 | 1 | 0 | -25
CCOc1ccc2c(c1)C(C)=CC(C)(C)N2C(=O)CCl | 14 | -1 | 0 | -5
O=[N+]([O-])c1ccc(OC/C=C/c2cccc([N+](=O)[O-])c2)cc1 | 3 | 1 | 0 | 5
CC(=O)N(CN1C(=O)C2CCC(C)CC2C1=O)c1ccc(C)c(Cl)c1 (stereo not given) | -4 | 0 | 0 | -6
COc1cccc(OC)c1C(=O)N=c1sc2cc(F)ccc2n1C | 9 | 2 | 0 | 11
COc1cccc(-n2cc(C(=O)Nc3ccccc3Cl)c3ccccc3c2=O)c1 | 9 | -2 | 1 | 6
Nc1ncnc(N/N=C/c2ccc(O)cc2O)c1[N+](=O)[O-] | -10 | -3 | -1 | 81*
CS(=O)(=O)Nc1ccc(C(=O)Nc2ccccc2C(=O)NCCc2ccccc2)cc1 | -24 | 0 | 0 | 1
CCOc1ccc(Br)cc1C(=O)N/N=C/c1ccc(C)o1 | 36* | 0 | 0 | -8
O=C(COC(=O)c1cccc(N2C(=O)c3ccccc3C2=O)c1)c1ccccc1 | -28 | 2 | 0 | 5
CS(=O)(=O)c1ccc2c(c1)SC1=NC(C(F)(F)F)(C(F)(F)F)NC(=O)N12 | 0 | 0 | 0 | 1
Cc1cc(C(=O)N/N=C\c2cc(C(C)(C)C)ccc2O)n[nH]1 | -2 | -1 | 0 | 5
c1ccc(CCNc2ccc3ncc(-c4cccs4)n3n2)nc1 | 80* | 0 | 0 | -4
CCN(CC)c1ncnc(N)c1[N+](=O)[O-] | 63* | 0 | 0 | 14
COc1cc(OC)c(/C=C2/C(=O)Nc3ccccc32)c(OC)c1 | 53* | 2 | 0 | 0
COCCCN1C(=O)c2[nH]nc(-c3ccccc3O)c2C1c1cccc(O)c1 (stereo not given) | 3 | 0 | 0 | 11
Cn1nnnc1SCc1cnc(-c2ccccc2)s1 | -14 | -1 | 0 | 10
CC(=O)Nc1ccnn1C1CCN(Cc2cn[nH]c2-c2cc(C)ccc2C)CC1 | 2 | -1 | 0 | 0
CN(C)CP(=O)(O)CCc1ccccc1 | 8 | -1 | 5.1* | 1
SMILES | TEAD-YAP inh | GPR151 ag | FBW7 activator | MITF inh
CCCNc1nc(Nc2ccc(-n3ccnc3)cc2)nc2c1ncn2-c1ccsc1 | 51* | -1 | 0 | -8
CC1=NN(c2ccc(C)cc2)C(=O)C1 | 3 | -1 | -1 | 13
O=C(O)c1cc(Br)cc2c1N[C@@H](c1ccc(F)cc1)[C@H]1CC=C[C@@H]21 | -3 | -1 | 0 | 79*
C=CCc1cccc(/C=N/NC(=O)c2cccnc2)c1O | 14 | 1 | -1 | 11
COc1cc(NC(=O)c2cnc(N3CCN(c4ccccn4)CC3)s2)cc(OC)c1OC | 41* | 3 | 0 | 2
O=[N+]([O-])c1ccc(NC(c2ccco2)c2ccc3cccnc3c2O)cc1 (stereo not given) | 70* | 1 | -2 | 58*
COc1ccccc1Nc1nc(C2(C)CC(CC(C)C)C(=O)O2)cs1 (stereo not given) | 55* | -1 | 0 | 8
Cc1ccc(C)c(NC(=O)C(CC(C)C)NS(=O)(=O)c2ccc3c(c2)oc(=O)n3C)c1 (stereo not given) | 16 | 4 | 0 | 6
Cc1ccc(OCC(=O)Nc2ccccc2C(N)=O)c(Br)c1 | -62 | -1 | 0 | 6
CCOC(=O)C(=O)Nc1nnc(C(C)C)s1 | 8 | 2 | 0 | 30
Cc1cc(=O)n(C)c(=O)n1CCCCBr | 2 | 1 | 0 | -3
N#Cc1c(NC(=O)c2ccccc2I)sc2c1CCCC2 | 49* | 1 | 0 | 9
Cc1[nH]c2ccccc2c1C(=O)COC(=O)CNC(=O)c1ccc(Br)o1 | -1 | 4 | 0 | -11
COc1ccc(/C=C2\Oc3cc(OC(C)=O)ccc3C2=O)cc1 | 51* | -2 | 0 | -16
Cc1cc(/C=C2/NC(=O)N(c3cccc(Cl)c3)C2=O)c(C)n1C | 55* | -1 | 0 | 1
c1nc2nc(Nc3ccc(N4CCOCC4)cc3)nc(Nc3ccc4c(c3)OCO4)c2[nH]1 | 45* | 0 | 1 | 21
CC(C)(C)c1ccc(NC(=O)c2cnc3ccccn23)cc1 | 55* | -1 | 1 | 21
CCN1/C(=C/C=C/c2oc3ccc4ccccc4c3[n+]2CC)Oc2ccc3ccccc3c21 | 78* | 2 | 0 | -8
COc1ccccc1C(=O)NN1C(=O)CCC1=O | -6 | 0 | 0 | -7
CCN1CCN(CC(=O)c2cc(C)n(-c3cccc(C(F)(F)F)c3)c2C)CC1 | 0 | -1 | 0 | 63*
N#Cc1cccc(NC(=O)C[n+]2c(N)sc3ccc4ccccc4c32)c1 | 43* | 0 | 0 | -2
COc1ccccc1NCC(O)Cn1ccc2ccccc21 (stereo not given) | -4 | -1 | -1 | 69*
Cc1c(Br)c(C(F)(F)F)nn1CC(=O)NCc1ccc(F)cc1C(F)(F)F | 36* | -1 | 0 | -1
CN1C(=O)NC(c2ccccc2)C2=C1CN(c1cccc(Cl)c1)C2=O (stereo not given) | 5 | 1 | 0 | -6
CSCCC(NC(N)=O)C(=O)NNC(=O)c1ccc(COc2ccccc2)cc1 (stereo not given) | 2 | -2 | 0 | 7
SMILES | TEAD-YAP inh | GPR151 ag | FBW7 activator | MITF inh
CCOC(=O)c1ccc(Nc2c3c(nc4ccccc24)CCC3)cc1 | 42* | 0 | 0 | -7
CC(C)(C)c1ccc(C(=O)NNC(=O)c2ccc([N+](=O)[O-])cc2Cl)cc1 | -9 | 2 | 0 | 5
COCCCNc1nccn2c(-c3cccc(OC(F)(F)F)c3)cnc12 | 40* | 1 | -1 | 20
Oc1ccc(Br)c2ccc(/C=C/c3ccccc3)nc12 | -23 | 0 | 0 | 13
O=C(CN1C(=O)/C(=C\c2ccccc2Br)Oc2ccccc21)NC1CCCC1 | 57* | 0 | 0 | 8
Nc1nc(N2CCOCC2)nc2c1ncn2-c1ccsc1 | 42* | 2 | 1 | 5
CC(=O)Nc1cccc(Oc2nnc(-c3ccc(C)cc3)c3ccccc23)c1 | 2 | 0 | 0 | -8
Cc1ccc(C(C[N+](=O)[O-])c2c[nH]c3ccccc23)o1 (stereo not given) | 54* | -1 | 0 | 0
O=[N+]([O-])c1cc(C(F)(F)F)ccc1Sc1nnnn1-c1ccccc1 | 2 | 0 | 0 | 2

Source: PubChem BioAssay
